# From PubChem BioAssay AID463173 (ICCB-Longwood Screening Facility, Harvard Medical School, 2010)
# In all, about 52,000 compounds went through this assay and about 4,300 (8.3%) were called active. This excerpt belongs to a sample that is enriched for actives. Values without a mark were called inactive. No stated cut-off is given here; in the data, active means survival mostly below about 52% (no sharp cut-off); inactive means mostly above about 56%.
# System: DeltatarO mutant
# Assay: growth inhibition of S. aureus wild type versus tarO mutant, primary screen, teichoic acid synthesis inhibitors, RN4220, OD600 (AID 463173)
# Settings: OD600, 18 h, hits give low values, screened at 18.75 µg/mL (by protocol)
row,Structure (SMILES),survival
1,CCOC(=O)c1ccc(N2CCN(c3cccc(Cl)c3)CC2)c(NC(=O)Nc2ccc(Cl)cc2)c1,92%
2,CSc1nc(NC(C)=O)nc(C)c1Br,103%
3,CCn1c(=O)c2cc(C(=O)N(CCN(C)C)Cc3ccccc3)sc2c2ccccc21,77%
4,O=C(CC1C(=O)N(c2ccc(F)cc2)C(=O)N1Cc1ccc2c(c1)OCO2)Nc1ccc(Cl)cc1 (centres undefined),43% (active)
5,CCS(=O)(=O)c1ccccc1C(=O)N(Cc1cccnc1)c1nc2cc(C)c(C)cc2s1,112%
6,CCCCN(C)CCNC(=O)C1CCN(c2nc3ccc(CC)cc3s2)CC1,45%
7,CC1=C(C(=O)Nc2cccc(Cl)c2C)C2(CCCCCC2)OC1=O,0% (active)
8,O=C(c1cc2ccccc2oc1=O)N(Cc1ccc2c(c1)OCO2)CC1CCCO1 (centres undefined),42% (active)
9,Cc1sc2ncn(CC(=O)Nc3ccc(C(C)C)cc3)c(=O)c2c1S(=O)(=O)N1CCN(c2ncccn2)CC1,59%
10,COc1ccc(S(=O)(=O)Nc2ccc(-c3cn4c(C)csc4n3)cc2)cc1,94%
11,CCOc1ccc(N(CC(=O)OC)S(=O)(=O)c2ccc3c(c2)n(C)c(=O)c(=O)n3C)cc1,46% (active)
12,CCC(CC)C(=O)N1CCN(Cc2ccccc2)CC1,94%
13,CCC(C)NC(=O)CSc1nc2cc3c(cc2c(=O)n1CCCCCC(=O)NCc1ccc(OC)cc1)OCO3 (centres undefined),76%
14,Cc1ccccc1-c1noc(-c2ccc(N3CCC(C)CC3)c([N+](=O)[O-])c2)n1,55%
15,Cc1cccc(NC(=O)c2sc3ncnc(N(C)C4CCCCC4)c3c2C)c1C,118%
16,CCN(CC)C(=O)Cn1cc(SCC(=O)Nc2cccc(C)c2)c2ccccc21,69%
17,COc1ccc(CCNC(=O)c2ccc3c(c2)N(Cc2ccc(F)cc2)C(=O)CS3)cc1OC,117%
18,CC(C)Oc1ccc(CNS(=O)(=O)c2cnc(N)nc2)cc1,115%
19,Cc1ccc(Nc2cc(C)c(C#N)c3nc4ccccc4n23)cc1Cl,83%
20,Cc1ccc(-n2c(C)cc(/C=C3\SC(=O)NC3=O)c2C)cc1,95%
21,CCOc1ccccc1N(CC)C(=O)Nc1cn(C)c(=O)c2ccccc12,94%
22,COCCCNC(=O)Cn1cnc2sc(C)c(S(=O)(=O)N3CCC(C)CC3)c2c1=O,69%
23,O=C(CCn1c(=O)c2cccn2c2ccc(F)cc21)NCCc1ccc(Cl)cc1,50%

row,Structure (SMILES),survival
1,CCCn1c2ccccc2c2cnn(CC(=O)NCCc3ccc(C)cc3)c(=O)c21,128%
2,Cc1ccc(C(=O)Nc2nnc(S(=O)(=O)N(C)Cc3ccc(Cl)cc3)s2)cc1,99%
3,O=C(c1cc2ccccc2oc1=O)N(Cc1cccs1)Cc1cccs1,48%
4,CCOC(=O)c1ccccc1NC(=O)CSc1nc2ccncc2[nH]1,85%
5,CCN1CCSc2ccc(C(=O)NCc3cccc(Br)c3)cc21,46% (active)
6,Cc1cccc(C(=O)N2CCc3cc(CNS(=O)(=O)c4cccs4)ccc32)c1,74%
7,CCc1ccc(NC(=O)CN2C(=O)CCSc3ccccc32)cc1,86%
8,CCOC(=O)c1[nH]c(C)c(CCC(=O)Nc2cc(Cl)c(OC)cc2OC)c1C,122%
9,O=S(=O)(c1ccc(-c2csc(=Nc3ccc(OC(F)(F)Cl)cc3)n2CCCO)cc1)N1CCCC1,159%
10,Cc1cc(C)c2nc(NC(=O)c3ccc(S(=O)(=O)N4CCCC4)cc3)sc2c1,102%
11,COc1cc2c(-c3ccccc3Cl)nc3c(c(C)nn3-c3ccccc3)c2cc1OC,57%
12,CS(=O)(=O)c1ncc(N(Cc2ccco2)Cc2ccco2)c(C(=O)Nc2ccccc2Br)n1,53%
13,CSc1ccc(CNC(=O)CCn2c(=O)c3cccn3c3ccc(F)cc32)cc1,59%
14,CCOc1cc(C2c3c(-c4ccccc4O)n[nH]c3C(=O)N2Cc2cccnc2)ccc1O (centres undefined),93%
15,CCS(=O)(=O)c1ncc(N(Cc2ccccc2)Cc2ccco2)c(C(=O)Nc2ccc(C)c(C)c2)n1,52%
16,COc1ccc(-n2cc(-c3ccc4c(c3)OCO4)n(CC(=O)Nc3cc(Cl)ccc3C)c2=O)cc1,73%
17,CCCCOC(=O)c1c(C)oc2ccc(NS(=O)(=O)c3ccc(F)cc3C)cc12,10% (active)
18,Cc1cccc(N2CCN(C(=O)CCc3c(C)nc4ncnn4c3C)CC2)c1C,79%
19,Cc1c(C(=O)NCc2ccc(Cl)cc2)sc2nc3n(c(=O)c12)CCCCC3,51% (active)
20,CCOC(=O)c1cccc(NC(=O)N2CC(CC)Oc3ccccc32)c1 (centres undefined),54%
21,Cc1nn(C)c2c1c(C(F)(F)F)cc(=O)n2C(C)C(=O)NCCc1ccc(Cl)cc1 (centres undefined),81%
22,Cc1ccc(OCCSc2nc3ccc(NC(=O)c4ccco4)cc3s2)cc1,84%
23,O=C(NCC12CC3CC(CC(C3)C1)C2)c1cc2nc(-c3ccc(Cl)cc3)cc(C(F)(F)F)n2n1,31% (active)

row,Structure (SMILES),survival
1,CCN(CC)c1cc(NC2CCCCC2)c2c3c(onc13)-c1ccccc1C2=O,1% (active)
2,CN(C)S(=O)(=O)c1ccc(S(=O)(=O)N(CC(=O)Nc2ccccc2)C2CC2)cc1,94%
3,O=C(CSc1nc2c(c(=O)[nH]1)CN(Cc1ccc3c(c1)OCO3)CC2)Nc1cccc(Cl)c1,76%
4,Cc1ccccc1C(=O)Nc1cccc(OCc2cc(=O)n3c4c(sc3n2)CCCC4)c1,101%
5,CCCN1C(=O)C2(c3ccccc31)c1c(oc3cc(C)c(C)cc3c1=O)C(=O)N2CCCOC (centres undefined),55% (active)
6,Cn1c(=O)[nH]c(=O)c2c1nc(NCCO)n2CC(O)COc1ccccc1 (centres undefined),165%
7,CCOc1ccc(-n2nc(CO)c(C(=O)NCc3cccs3)n2)cc1,40% (active)
8,CC(C)c1ccc(NC(=O)C2CCN(S(=O)(=O)c3cccc4nsnc34)CC2)cc1,72%
9,COc1ccc2c(Sc3ccc(Cl)cc3)c(C(=O)N3CCC(C)CC3)[nH]c2c1,64%
10,COc1cccc(N2CCN(c3ncnc4c3nc3n4CCCCC3)CC2)c1,20% (active)
11,COc1ccccc1-n1c(=O)n(C)c2c(C(N)=O)nc(-c3cccc(OC)c3OC)nc21,83%
12,Cc1cc(F)ccc1-n1nnc(C(N)=O)c1C,76%
13,CCOCCc1nn2c(=O)cc(COC(=O)C3CCCCC3)nc2s1,88%
14,CCOc1ccc(S(=O)(=O)Nc2ccc3c(c2)c(C(C)=O)c(C)n3S(=O)(=O)c2ccc(OCC)cc2)cc1,67%
15,COc1cccc(-c2cc(C(=O)N3CCN(c4ccc(F)cc4)CC3)no2)c1,44% (active)
16,CCOc1ccc(CCNC(=O)CCCc2nnc3n(C)c(=O)c4sccc4n23)cc1OCC,93%
17,Cc1ccc(CNC(=O)C(C)n2ccc3cc(S(=O)(=O)N4CCCC4)ccc32)cc1 (centres undefined),102%
18,O=C(NCCc1ccccc1)C(=O)NCC(c1ccco1)S(=O)(=O)c1cccs1 (centres undefined),94%
19,Cc1cccc(N2CCN(C(=O)c3ccc4c(Cl)c5c(nc4c3)CCCC5)CC2)c1C,93%
20,CCOC(=O)c1cccnc1SCC(=O)Nc1ccc(C)cc1C,79%
21,Cc1cccc(N2CCN(C(=O)c3ccc(CS(=O)c4cccc(Cl)c4)o3)CC2)c1C (centres undefined),51% (active)
22,Cc1ccc(C)c(OCCn2c(C3CC(=O)N(Cc4ccc(F)cc4)C3)nc3ccccc32)c1 (centres undefined),0% (active)
23,Fc1ccc(-c2ccc(CNCCSc3nnnn3-c3ccccc3)o2)cc1Cl,39% (active)

row,Structure (SMILES),survival
1,COc1ccc(-c2cn3nc(N4CCC(C(=O)NCc5ccc(F)cc5)CC4)sc3n2)cc1,88%
2,Cc1cccc(N2CCN(S(=O)(=O)c3ccc4c(c3)C(C(C)C)C(=O)N4)CC2)c1C (centres undefined),55%
3,Cc1nn2c(=O)cc(COc3ccc(/C=C(\C#N)C(=O)Nc4ccccc4)cc3Cl)nc2s1,49% (active)
4,COc1ccc(-c2nc3sc(CCNS(=O)(=O)c4ccccc4)c(C)n3n2)cc1,64%
5,Cc1oc2ccc(O)c(CN(C)Cc3ccccc3)c2c1C(=O)Nc1ccccc1,92%
6,CC(C)c1ccc(CNC(=O)c2ccc(N3CCCC3)c(NC(=O)NCc3ccccc3)c2)cc1,73%
7,CC1=Nc2cc(C(=O)NCc3ccccc3Cl)ccc2Sc2c(C)ccc(C)c21,79%
8,COc1ccc(-c2cc(C)no2)cc1S(=O)(=O)N1CCN(c2ccc(C(C)=O)cc2)CC1,91%
9,CCN(CC)C(=O)c1cc2c(n(-c3ccc(OC)cc3)c1=O)CC(C)(C)CC2=O,70%
10,COc1ccc(-c2noc(-c3ccc(N4CCN(C)CC4)c([N+](=O)[O-])c3)n2)cc1,42% (active)
11,COc1cccc(C2CC(=O)N(c3ccc(F)cc3)C3=C2C(=O)OC3)c1OC (centres undefined),75%
12,CCOC(=O)c1c(S(=O)(=O)N2CCCC(C(=O)NCc3ccccc3Cl)C2)c(C)n(C)c1C (centres undefined),122%
13,CCOc1ccc(NC(=O)CC2C(=O)N(c3ccc(C)cc3)C(=O)N2C2CCCCC2)cc1 (centres undefined),64%
14,COc1cc(OC)c(NC(=O)CN(C)S(=O)(=O)c2ccc3c(c2)CCCC(=O)N3)cc1Cl,6% (active)
15,O=C(NCCCN1CCCCCC1)c1ccc2c(c1)sc1nc(-c3ccccc3)cn12,44% (active)
16,COc1ccc(N2CCN(CCCNC(=O)c3ccc4nc(N5CCCCC5)sc4c3)CC2)cc1,78%
17,C#CCN1CCOCC1,99%
18,CCCCCn1c(=O)[nH]c2cc(C(=O)N3CCN(c4cccc(Cl)c4)CC3)ccc2c1=O,71%
19,O=C(C1CCCCC1)N(Cc1cccnc1)c1nc2c(F)cc(F)cc2s1,88%
20,CCCCNC(=O)c1ccc2c(c1)NC(=O)C(CS(=O)(=O)Cc1ccc(C)cc1)N2 (centres undefined),87%
